This is a sample that favours compounds with a hit; in the whole collection about 2.6% have one here.
Cruzain inh Det: qHTS Assay for Promiscuous and Specific Inhibitors of Cruzain (with detergent) | Cruzipain (Trypanosoma cruzi), P25779 | purified cruzain, Z-FR-AMC fluorescence, 0.01% Triton | AID 1478, 2009 | Potency, µM, inactives show max response, negative = inhibition, hits mostly inhibitors | hit rate 0.43% among 200,000;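 further: plate controls were neutral wells for no effect and buffer without enzyme for full effect; nearly all actives have a fitted effect of over 40% in size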
Target sequence (P25779 123-467 limits assumed): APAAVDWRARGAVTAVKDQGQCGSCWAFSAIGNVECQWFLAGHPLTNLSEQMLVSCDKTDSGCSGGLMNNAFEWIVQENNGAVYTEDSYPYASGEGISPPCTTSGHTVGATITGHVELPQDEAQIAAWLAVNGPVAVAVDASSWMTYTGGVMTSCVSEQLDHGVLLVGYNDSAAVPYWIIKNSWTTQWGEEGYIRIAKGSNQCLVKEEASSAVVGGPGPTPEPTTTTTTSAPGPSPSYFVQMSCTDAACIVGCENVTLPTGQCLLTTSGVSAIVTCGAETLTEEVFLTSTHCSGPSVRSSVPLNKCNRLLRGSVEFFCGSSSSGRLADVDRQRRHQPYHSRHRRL
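Steps: dispense cruzain (1.5 nM final) in acetate buffer pH 5.5 with DTT and 0.01% Triton X-100; pin-transfer compounds; incubate 15 min RT; add Z-FR-AMC (2 uM final); read fluorescence every 30 s, using the 60 s intensity change.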
Cruzain noTriton: qHTS Assay for Promiscuous and Specific Inhibitors of Cruzain (without detergent). purified cruzain, Z-FR-AMC fluorescence, no detergent. Potency, µM, inactives show max response, negative = inhibition, usual class: inhibitors. AID 1476, 2009. hit rate 2.3% among 200,000;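 further: plate controls were enzyme without inhibitor for no effect and buffer without enzyme for full effect; nearly all actives have a fitted effect of over 40% in size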
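Purified cruzain at 1.5 nM, pre-incubated 15 min with compound at room temperature in 100 mM sodium acetate pH 5.5, 5 mM DTT, 0.00005% Triton X-100. Reaction started with 2 uM Z-FR-AMC; AMC fluorescence increase over 60 s gives rate.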
Active calls of the source: *; ? = inconclusive; ! = a repeat was not active. The call rests on the fitted dose curve; in most records, active means well fitted curve in the direction sought with a large enough effect; inconclusive means small, poorly fitted or top-dose-only effect, or another doubt; inactive means no such curve, though single readings can be large; an effect the other way counts as inactive or inconclusive. Potency means the concentration at half of the fitted maximal effect.

SMILES	Cruzain inh Det	Cruzain noTriton
CCOc1ccc(Br)cc1S(=O)(=O)Nc1ccc(NC(=O)c2ccccc2C)cc1	-2%	?
Cc1ccc(-c2nnn(CC(=O)N(c3ccccc3F)C(C(=O)NC3CCCC3)c3ccco3)n2)o1 (stereo unspecified)	1%	3%
CCOc1ccc(-c2nc(CNC(=O)NC3CCCCC3)c(C)o2)cc1	7%	17%
CCN(C(=O)Cn1c(=O)n(Cc2ccc3c(c2)OCO3)c(=O)c2ccc(C(=O)NC3CCCCC3)cc21)c1cccc(C)c1	-3%	32µM*
Cc1nn(-c2ccc(N3CCCCC3)nn2)c(C)c1CCC(=O)NCc1ccccc1	-4%	-3%
COc1ccc(-c2csc(N(CCc3ccccc3)C(=O)COc3ccccc3)n2)cc1	3%	13µM*
CCOc1cc(CNC(=O)C2COc3ccccc3C2)cc(OCC)c1OCC (stereo unspecified)	-4%	4%
CCc1cc(=O)[nH]c(SCc2nc(-c3cccc(Cl)c3)no2)n1	-4%	-24%
COc1ccc(C2CC(=O)c3cc(-c4nc(-c5cccc(Cl)c5)cs4)c(=O)[nH]c3C2)cc1OC (stereo unspecified)	-3%	9%
Cc1ccc(-c2cc3nc(-c4ccc(Br)cc4)cc(N)n3n2)cc1	5%	32µM*
Cc1nc(C(=O)Nc2ccc(Cl)cc2Cl)nn1-c1cc(OC(C)C)c(Cl)cc1Cl	-1%	25µM*
COc1cccc(C(=O)N2CCc3c([nH]c4ccccc34)C2c2ccc(SC)cc2)c1 (stereo unspecified)	5%	19%
COc1ccc2c(c1)C(=O)[C@H](OC(=O)NS(=O)(=O)c1ccc(F)cc1)[C@@H](c1ccc(OC)c(Br)c1)O2	2%	-2%
CC12CCC(C(=O)NCc3ccco3)(OC1=O)C2(C)C (stereo unspecified)	-3%	-3%
COc1ccc(C2c3c(ccc4ccccc34)Oc3ncn4nc(-c5ccco5)nc4c32)cc1 (stereo unspecified)	2%	?
CN(C)c1ncc2ncc(=O)n(C[C@H]3CCCO3)c2n1	-10%	-8%
COc1cccc(NS(=O)(=O)c2ccc3[nH]cc(C(=O)NC4CC4)c(=O)c3c2)c1	-10%	-5%
CC1=Nc2cc(C(=O)NCc3ccccc3Cl)ccc2Sc2c(C)ccc(C)c21	-4%	32µM*
CC(C)C[C@@H](CC(=O)N[C@H](CC(=O)N[C@@H]1CCNC[C@H]1C(=O)N[C@H](CC(=O)N[C@@H](CCC(=O)O)CC(=O)O)CC(C)C)C(C)C)NC(=O)[C@@H]1CNCC[C@H]1N	-5%	-6%
O=C(Nn1c(C2CCCCC2)nc2ccccc2c1=O)c1ccc([N+](=O)[O-])cc1Cl	-1%	-8%
CC1=C(C(=O)Nc2ccc(C)cc2C)C(c2ccc(C)o2)NC(=S)N1 (stereo unspecified)	-3%	-7%
CCOc1ccccc1CNC(=O)C1CCN(S(=O)(=O)c2c(C)noc2/C=C/c2ccc(C)cc2)CC1	1%	-12%
O=C(CCN1CCCC1Cc1ccccc1)c1ccc2c(c1)OCCO2 (stereo unspecified)	25µM*	20µM*
COc1cc(OC)cc(C(=O)NCCc2csc(-c3cccc(C)c3)n2)c1	-9%	6%
Cc1ccc(-c2nc3ccccc3o2)cc1NC(=S)NC(=O)c1cccs1	-3%	?
SMILES	Cruzain inh Det	Cruzain noTriton
COc1ccc(-c2nnc(SCC(=O)N3CCN(c4ccccc4)CC3)o2)cc1OC	-4%	0%
O=C(Cn1c(-c2cccs2)cc2cc(F)ccc21)NCCc1ccc(Cl)cc1	-2%	13µM*
Cc1ccc(/C=C2/SC(=S)N(CC(=O)Nc3ncc(Cc4ccc(C)cc4)s3)C2=O)cc1	-4%	4µM*
Cc1ccc2nc(/C(C#N)=C/c3cccc(Br)c3)[nH]c2c1	-2%	20µM*
CCOc1ccc(NC(=O)c2oc3ccccc3c2NC(=O)C(C)Oc2ccccc2)cc1 (stereo unspecified)	-5%	32µM*
CCc1ccccc1NC(=O)CSc1nnc([C@@H](N)Cc2ccccc2)o1	10µM*	10µM*
COc1ccc(-n2c(C)cc(C(=O)COC(=O)c3cc(NC(=O)c4cccs4)c(OC)c(OC)c3)c2C)cc1	1%	?
Cc1ccc(-c2cc(C(=O)N3CCCc4ccccc43)c3ccccc3n2)cc1	-2%	32µM*
Cc1ccc(Cn2c(C(=O)Nc3cccc(Cl)c3)cc3sccc32)cc1	-5%	25µM*
CCN1C(C(=O)c2ccccc2)=C(OC(=O)COc2ccc(C)cc2)c2ccccc2S1(=O)=O	-9%	-20%
Cc1ccc(-c2nnc(NCc3nc4ccccc4[nH]3)c3ccccc23)cc1S(=O)(=O)N1CCCCC1	-2%	13µM*
CC(=O)N[C@@H](CC(C)C)C(=O)O	-1%	-4%
N#C/C(=C\c1ccc(-c2ccc(Cl)c(C(=O)O)c2)o1)c1nc2ccccc2[nH]1	-3%	-5%
Clc1ccc2c(N3CCC(CCC4CCN(c5ncnc6cc(Cl)ccc56)CC4)CC3)ncnc2c1	-3%	-1%
CCC1CCCCN1c1ccc([N+](=O)[O-])cc1/C=N/NC(=O)Cn1c2ccccc2c(=O)c2ccccc21 (stereo unspecified)	-1%	6.3µM*
O=C(Nc1nnc(C2CC2)s1)c1cc2c(s1)CCCCCC2	6%	6.3µM*
COC(=O)NNC(=O)CCCOc1ccc(Cl)cc1Cl	1%	4%

From PubChem
